These results are taken from ChEMBL document CHEMBL4808148, “HDAC6 screening dataset using tau-based substrate in an enzymatic assay yields selective inhibitors and activators” (2021).

Hit rate of the full screen: of about 5,600 compounds, about 150 (2.7%) showed an effect of 50% or more. Only a selection was taken, and strong results are over-represented in it overall.

The target in the test is T1, Protein deacetylase HDAC6 (Homo sapiens) (UniProt Q9UBN7).
T1 sequence (whole entry): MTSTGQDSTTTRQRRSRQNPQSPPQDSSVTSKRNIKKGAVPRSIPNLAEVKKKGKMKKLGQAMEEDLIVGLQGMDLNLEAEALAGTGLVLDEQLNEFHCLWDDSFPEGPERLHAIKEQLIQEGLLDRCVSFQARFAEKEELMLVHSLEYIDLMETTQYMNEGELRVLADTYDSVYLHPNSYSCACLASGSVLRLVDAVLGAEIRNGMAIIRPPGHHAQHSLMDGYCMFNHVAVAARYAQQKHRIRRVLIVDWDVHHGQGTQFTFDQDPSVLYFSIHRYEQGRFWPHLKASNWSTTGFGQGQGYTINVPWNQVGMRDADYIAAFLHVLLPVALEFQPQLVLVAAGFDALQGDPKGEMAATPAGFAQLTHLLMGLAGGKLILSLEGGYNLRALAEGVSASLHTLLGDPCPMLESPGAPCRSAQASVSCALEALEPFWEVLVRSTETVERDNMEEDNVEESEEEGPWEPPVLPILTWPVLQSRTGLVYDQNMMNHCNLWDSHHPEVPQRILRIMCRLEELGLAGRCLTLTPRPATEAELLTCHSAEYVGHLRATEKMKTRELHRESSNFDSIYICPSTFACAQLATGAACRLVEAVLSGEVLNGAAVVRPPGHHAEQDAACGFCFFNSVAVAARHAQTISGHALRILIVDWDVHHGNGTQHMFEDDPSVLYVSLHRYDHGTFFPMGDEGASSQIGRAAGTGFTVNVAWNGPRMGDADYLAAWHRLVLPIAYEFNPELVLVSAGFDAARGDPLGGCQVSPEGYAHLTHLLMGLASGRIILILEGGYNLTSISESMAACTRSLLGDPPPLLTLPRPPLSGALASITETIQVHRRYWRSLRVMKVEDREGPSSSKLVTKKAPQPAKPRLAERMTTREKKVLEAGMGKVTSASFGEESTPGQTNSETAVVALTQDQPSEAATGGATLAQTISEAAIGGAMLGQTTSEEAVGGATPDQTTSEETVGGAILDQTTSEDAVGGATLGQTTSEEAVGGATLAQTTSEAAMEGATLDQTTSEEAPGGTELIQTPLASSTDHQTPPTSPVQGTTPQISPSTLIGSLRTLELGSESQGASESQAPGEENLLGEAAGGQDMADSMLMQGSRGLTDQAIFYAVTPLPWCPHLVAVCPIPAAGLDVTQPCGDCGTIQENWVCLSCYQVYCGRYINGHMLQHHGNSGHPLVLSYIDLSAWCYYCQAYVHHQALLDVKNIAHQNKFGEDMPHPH
To be noted: at 10 µM.
For `COc1ccccc1C(=O)Nc1cc2c(cc1N1CCCC1)n(C)c(=O)n2C`, the inhibition was -4.48%.
On to `Cc1ccc(CCCO)c(NCc2ccc3nc(NCCCN4CCOCC4)n(Cc4nc(C)ccc4O)c3c2)c1`, for which the inhibition was -5.63%.
Consider `CC(C)(N)c1cc(C(=O)N[C@@H]2CCc3ccc(Oc4ccnc5c4CCC(=O)N5)cc3C2)cc(C(F)(F)F)c1`, for which the inhibition was -1.36%.
For the compound `Nc1ccc(/N=N/c2ccccc2)c(N)n1`, the inhibition was 78.3%.
In the case of `CCNC(=O)/C=C/c1cccc(Br)c1`, the inhibition was 11.1%.
With `Cc1cccc(-c2n[nH]cc2-c2ccc3ncccc3n2)n1`, the inhibition amounted to -0.98%.
As to `O=C(CCCCCCC(=O)Nc1cccnc1)NO`, the inhibition is 98.1%.
For `CC(C)(C)c1ccc(S(=O)(=O)Nc2ccc(Cl)cc2C(=O)c2cc[n+]([O-])cc2)cc1`, the inhibition worked out at -2.23%.
The value for `O=C(NCc1ccc(F)cc1)N1CCN2C(=O)OC(c3ccccc3)(c3ccccc3)C2C1` (stereo not given) was -3.2%; that for `Cc1cccc(/C=C/c2ccccc2)n1` was 98.2%; that for `CCCCCCOc1cc2c(cc1N(C)c1ncc(C(=O)O)cn1)C(C)(C)CCC2(C)C` was 0.82%.
Turning to `O=C(c1ccc(CN2CCOCC2)cc1)N1CCN(C2CC2)CC1`, the inhibition was 4.17%.
On to `COc1cc2ncc(-c3ccccc3)nc2cc1OC`, for which the inhibition was determined as 97.5%.
With `C[C@H](NC(=O)/C(C#N)=C/c1ccc(O)c(O)c1)c1ccccc1`, the inhibition is 20.7%.
As to `O=C(/C=C/c1ccccc1)NC(NC(=S)Nc1ccc(Cl)cc1)C(Cl)(Cl)Cl` (stereo not given), the inhibition turned out to be -0.27%.
Consider `O=c1c(O[C@@H]2O[C@H](CO)[C@H](O)[C@H](O)[C@H]2O)c(-c2ccc(O)c(O)c2)oc2cc(O)cc(O)c12`, for which the inhibition was 11.7%.
On to `COC(=O)c1ccccc1NC(=O)c1ccc(F)cc1`, for which the inhibition came to 0.65%.
Consider `O=C(Nc1ccc(C(=O)O)c(O)c1)c1ccccc1`, for which the inhibition is 95.5%.
Turning to `COc1ccc(C(=O)NCc2ccc(OCCN(C)C)cc2)cc1OC`, the inhibition was -3.31%.
On to `O=C(Nc1ccc2[nH]ccc2c1)c1ccccc1`, for which the inhibition came to 49.3%.
Turning to `O=C(CCCCCN1C(=O)c2cccc3cccc(c23)C1=O)NO`, the inhibition was found to be 98.7%.
As for `CCCCCCCCCCCCCCCCNc1ccc(C(=O)O)cc1`, the inhibition was 2.63%.
In the case of `O=C1NC(=O)/C(=C/c2ccc3c(c2)OC(F)(F)O3)S1`, the inhibition was -1.91%.
Consider `O=C(CN1CCN(Cc2ccc3c(c2)OCO3)CC1)N1c2ccccc2Sc2ccccc21`, for which the inhibition is 4.21%.
`CCCn1c(=O)[nH]c2nc(-c3ccc(S(=O)(=O)O)cc3)[nH]c2c1=O`: the inhibition is 1.08%.
